Inconclusive results are not listed. Values without a mark were called inactive. Calls of active or inactive are those of the source. Calls come from the whole dose curve; as a rule, active = well fitted curve in the direction sought with a large enough effect; inconclusive = small, poorly fitted or top-dose-only effect, or another doubt; inactive = no such curve, though single readings can be large or run the other way.
Experiment: Cell viability assay for measurement of the protective activity of small molecules against cell death caused by Zika virus infection in human astrocytes
Details: human astrocytes ZIKV-induced death, ATP luminescence, 72 h; series mostly up to 46.1 µM; protection from virus-induced death: at the top concentration
Text: National Center for Advancing Translational Sciences [NCATS] Johns Hopkins University School of Medicine Florida State University Assay Overview: Zika virus infection causes cell death in certain cell types including human neural progenitor cells (hNPCs), astrocytes, and astrocytoma cell line (SNB-19). This cell viability assay measures the ATP content (level) in human astrocytes using a luminescence readout that is proportional to viable cell numbers. Decrease in the luminescence signal after Zika virus infection indicates the cell death caused by Zika virus. Small molecule inhibitors […] the decreased luminescence signal after Zika virus infection, indicating the protective effect of that small molecule on the cell death caused by Zika virus infection. This observed protective effect of small molecules against Zika virus induced cell death may result from inhibition of virus replication or cellular response to the virus infection.
Assay Protocol Summary: The medium for astrocytes contains AM basal medium (ScienCell, Cat.# 1801), AGS (ScienCell, Cat.# 1801), 10% FBS, and 1% Pen/Strep. The ATP content assay kit (PerkinElmer, Cat.# 6016731) was used to determine cell viability. The reagent was reconstituted and prepared as described by the manufacturer. Cells were seeded in 384- or 1536-well assay plates and cultured at 37 C with 5% CO2 for 16 to 20 hours. The typical cell seeding density in the 1536-well plate assay is 350 cells/well in 3 ul medium for astrocytes in the tissue cultured treated/PDL coated plates. Compounds were added to cells and incubated for one hour before addition of ZIKV solution to cells (2 FFU/cell). After incubation at 37 C with 5% CO2 for 72 hours, the reagent mixture of the ATP content assay kit was added to each well, followed by incubation at room temperature for 10 minutes. The luminescence intensity of the assay plates was measured using a ViewLux plate reader (PerkinElmer). […] The percentage inhibitions of the decreased cell viability by small molecule inhibitors were then calculated.

SMILES	protection from virus-induced death	Potency
O=c1c(-c2ccc(O)cc2)coc2cc(OC3O[C@H](CO)[C@H](O)[C@H](O)[C@H]3O)cc(O)c12 (stereo not given in full)	4.77%	
Cc1oncc1C(=O)Nc1ccc(C(F)(F)F)cc1	-3.72%	
CC(C)OC(=O)CCCC=CC[C@@H]1[C@H](C=C[C@@H](O)COc2cccc(C(F)(F)F)c2)[C@H](O)C[C@@H]1O	16%	
Oc1ccc([C@H]2CNCc3c2ccc(O)c3O)cc1O	2.33%	
COc1cccc(-c2cc(=O)c3ccccc3o2)c1N	-7.91%	
COc1cc(NC(C)CCCN)c2ncccc2c1 (stereo not given)	2.41%	
COCCn1c2c([n+](Cc3cnccn3)c1C)C(=O)c1ccccc1C2=O	-9.52%	
Cc1[nH]c(C=C2C(=O)Nc3ccccc32)c(C)c1CCC(=O)O	3.65%	
CCCS(=O)c1ccc2nc(NC(=O)OC)[nH]c2c1 (stereo not given)	5.95%	
O=C(Nc1ccc(C(=O)O)c(O)c1)c1ccccc1	1.26%	
CC1(C)Cc2c(sc(NC(=S)NC(=O)c3ccccc3)c2C(=O)O)CO1	2.03%	
CN(C)c1ccc(/C=C2\C(=O)Nc3ccccc32)cc1	-2.02%	
Cc1ccc2c(n1)Oc1ccc(C(C)C(=O)OCC(=O)N(C)C)cc1C2 (stereo not given)	-0.871%	
Cc1cc(O)c2c(c1)C(=O)c1cc(O)cc(O)c1C2=O	0.358%	
CC(C)Oc1ccc2c(=O)c(-c3ccccc3)coc2c1	-5.36%	
O=C(O)[C@H](CC(=O)N1C[C@@H]2CCCC[C@H]2C1)Cc1ccccc1	6.96%	
Nc1ncnc2c1ncn2[C@@H]1O[C@@H](CO)[C@H](O)[C@H]1O	3.79% [at 23.8 µM]	
O=C1c2ccccc2-[n+]2ccc3c([nH]c4ccccc43)c21	-10.2%	
O=C(OCc1ccccc1)c1ccc(O)cc1	-3.82%	
O=C1NC(=O)C(=Cc2ccc(-c3ccc(F)cc3)o2)S1	1.74%	

SMILES	protection from virus-induced death	Potency
O=c1c2ccccc2[se]n1-c1ccccc1	-9.75%	
O=C(/C=C/c1ccccc1)NCCO	-2%	
CC(C(=O)O)c1ccc(C(=O)c2cccs2)cc1 (stereo not given)	5.45%	
O=S(=O)(CC1CS1)c1ccc(Oc2ccccc2)cc1 (stereo not given)	-1.15%	
N[C@H](CSC(c1ccccc1)(c1ccccc1)c1ccccc1)C(=O)O	-0.938%	
C[C@@H]1CCN(C(=O)CC#N)C[C@H]1N(C)c1ncnc2[nH]ccc12	-4.55%	
CCCCCCCC/C=C/C(=O)O	-1.29%	
COc1ccc(-c2coc3cc(O)ccc3c2=O)cc1	-3.84%	
S=C(SSC(=S)N1CCCCC1)N1CCCCC1		7.74 µM (active)
CCCCCCOc1ccccc1C(N)=O	3.23%	
CC(C)(C)OC(=O)CN(Cc1ccc(Cl)cc1)Cc1ccc([N+](=O)[O-])s1	4.94% [at 88.3 µM]	
Nc1ccc(N=Nc2ccccc2)c(N)n1	3.1%	
O=C(/C=C/c1ccc(O)cc1)c1ccc(O)cc1O	16.2%	
CC1=C(CO)C(=O)O[C@@H]([C@@H](C)[C@H]2CC[C@H]3[C@@H]4C[C@H]5O[C@]56[C@@H](O)C=CC(=O)[C@]6(C)[C@@H]4CC[C@]23C)C1	-0.531%	
O=C(Nc1ccc(OC(F)(F)F)cc1)c1sccc1NCc1ccnc2ccccc12	20.3%	
NC1CCC(Nc2nc(Nc3ccc(C(=O)N4CCCCC4)cc3)c3ncn(-c4cccc(F)c4)c3n2)CC1 (stereo not given)	-10.1%	
O=C(Nc1ccc(Br)cc1)c1cc(Br)cc(Br)c1O	18.8%	
CC(C)N[C@@H]1CCn2c(=O)[nH]c3cccc(c32)[C@@H]1O	-5.21%	
CCCC(=O)OC[C@@H](OC(=O)CCC)[C@@H](OC(=O)CCC)[C@H](Cn1c2nc(=O)[nH]c(=O)c-2nc2cc(C)c(C)cc21)OC(=O)CCC	3.06%	
O=C1CCC[C@@H]2[C@H]3CCCN4CCC[C@@H](CN12)[C@@H]34	3.66%	

Reference: PubChem BioAssay AID1224856 (National Center for Advancing Translational Sciences (NCATS), 2016)
